Compounds with a hit are over-represented: about 4.6% of the library has one in this group of screens.
D1 antag: human D1 dopamine receptor antagonism. P21728. HEK293 TREx D1 cells, calcium flux, dopamine EC80; hits give low values. activity change, negative = inhibition, % at 10 µM. actives 3.2% (n = 360,000); in the data active means activity change below about -30%; further: on the % scale 0 is the no-effect control and ±100 the full control effect
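Using tetracycline-induced force-coupled D1 Hek293 cells and a calcium dye, signals were followed for 180 s after compound, then for 180 s after EC80 dopamine, to detect inhibitors.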
TRHR PAM: TRH receptor (human) allosteric enhancement | P34981 | TRHR cells, fluo-8 calcium fluorescence, EC20 TRH enhancement | enhancement, % at 2 µM | actives 0.66% (n = 360,000) | AID 493056; in the data active means enhancement above about 30%; further: 0% is about no effect
Target sequence (P34981 whole entry, looked up): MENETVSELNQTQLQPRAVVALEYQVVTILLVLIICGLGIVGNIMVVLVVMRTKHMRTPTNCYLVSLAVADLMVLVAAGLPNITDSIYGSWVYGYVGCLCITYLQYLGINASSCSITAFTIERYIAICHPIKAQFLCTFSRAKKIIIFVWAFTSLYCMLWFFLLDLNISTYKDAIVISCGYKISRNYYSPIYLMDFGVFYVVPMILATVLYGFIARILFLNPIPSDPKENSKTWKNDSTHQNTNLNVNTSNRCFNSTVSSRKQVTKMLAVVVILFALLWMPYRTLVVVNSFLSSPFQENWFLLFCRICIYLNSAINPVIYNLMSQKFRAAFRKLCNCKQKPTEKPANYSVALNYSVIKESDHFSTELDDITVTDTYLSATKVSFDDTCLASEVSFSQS
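Enhancer read-out: after compound pinning and an initial kinetic agonist-mode read, an EC20 of TRH (10 nM final) was injected and fluo-8 calcium signal (Ex 480/Em 530) followed at 1 s/cycle for 100 cycles in TRHR-expressing cells.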
TRHR ag: agonists of human TRH receptor | TRHR cells, calcium flux fluo-8, FDSS agonist mode | activation, % at 2 µM | AID 493084 | P34981 | actives 0.18% (n = 360,000); further: 0% is about no effect
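TRHR-expressing cells, plated overnight in medium with 10% serum, were loaded with fluo-8 calcium dye at room temperature. After a 10 s baseline, library compound was pin-added and calcium release was recorded kinetically (ex 480/em 530) as agonist response.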
D1 ag: activates the human D1 dopamine receptor. HEK293 T-REx D1 cells, calcium flux, agonist mode. activation, % at 2 µM. actives 1% (n = 360,000); further: 0% is about no effect
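Inducible HEK293 T-REx D1 cells, force-coupled to calcium signalling, were plated at 4000 cells/well with tetracycline and held overnight at 30 C. After no-wash calcium dye loading, compound-evoked calcium rise over 180 s flagged agonists.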
D1 potentiator: potentiators of human D1 dopamine receptor | P21728 | HEK293 TREx D1 cells, calcium flux, dopamine EC20 potentiation | potentiation, % at 10 µM | actives 0.036% (n = 360,000); in the data active means potentiation above about 30%; further: 0% is about no effect
The depositor's hits bear a star. Unless noted, no stated cut-off is given here; in the data, active means activation above about 30%; inactive means the rest.

For Cc1nc2cc(CO)ccc2n1C the results were D1 antag -0.2, TRHR PAM 1.4, TRHR ag 0.4, D1 ag 0.6 and D1 potentiator 1.0.
Screening Clc1ccc(CNc2ccc(CNc3ncn[nH]3)cc2)c(Cl)c1 returned D1 antag -45.9*, TRHR PAM 1.6, TRHR ag -0.4, D1 ag 6.8 and D1 potentiator -11.9.
`CCCN(C(=O)CSc1nc2ccccc2n1CC)C1CCS(=O)(=O)C1` (stereo not given) gave D1 antag -30.4*, TRHR PAM -5.6, TRHR ag 1.6, D1 ag 8.2 and D1 potentiator -4.2.
Screening CC(C)C(C(=O)NC(C)(C)C)N1C(=O)c2ccccc2C1=O (stereo not given) returned D1 antag 9.4, TRHR PAM -3.7, TRHR ag -0.2, D1 ag 1.4 and D1 potentiator -9.8.
For CC(Oc1cccc(Cl)c1)C(=O)Nc1ccc(S(=O)(=O)N(C)C2CCN(C)CC2)cc1 (stereo not given) the results were D1 antag -61.6*, TRHR PAM 0.0, TRHR ag 3.5, D1 ag 93.8* and D1 potentiator -8.5.
`C=CCC(CC=C)(CNC(=O)C(=O)Nc1cccc(C(F)(F)F)c1)c1ccccc1` gave D1 antag -0.6, TRHR PAM 2.6, TRHR ag 12.1, D1 ag 30.1* and D1 potentiator 1.6.
Screening CCOC(=O)c1c(NC(=O)c2ccc(S(=O)(=O)N(CC(C)C)CC(C)C)cc2)sc2c1CCN(C(=O)OCC)C2 returned D1 antag -9.1, TRHR PAM 6.5, TRHR ag 0.6, D1 ag 0.4 and D1 potentiator -1.5.
CC(=O)NS(=O)(=O)c1ccc(N=NN2CCOCC2)cc1 was read as D1 antag -57.1*, TRHR PAM -22.5, TRHR ag -0.7, D1 ag 0.1 and D1 potentiator -6.3.
`COc1cc(-c2nc(Cn3nnc(C(=O)Nc4ccccc4C)c3C)c(C)o2)cc(OC)c1OC` gave D1 antag 3.4, TRHR PAM -2.3, TRHR ag -0.5, D1 ag 0.4 and D1 potentiator 1.9.
`O=c1c2sc3ccccc3c2n(Cc2ccc(F)cc2)c(=O)n1Cc1ccco1` gave D1 antag 28.6, TRHR PAM 27.5, TRHR ag 0.2, D1 ag -0.3 and D1 potentiator -0.1.
For Cc1ccc(Cl)cc1NC(=O)CN1C(=O)C(C)(C)c2cc(S(=O)(=O)N3CCCCC3)ccc21 the results were D1 antag 14.3, TRHR PAM 1.5, TRHR ag 1.8, D1 ag 0.0 and D1 potentiator -2.8.
Screening O=C1CN(S(=O)(=O)c2ccc3c(c2)OCCO3)CCN1S(=O)(=O)c1c(F)cccc1F returned D1 antag -0.3, TRHR PAM -2.7, TRHR ag -1.0, D1 ag 7.8 and D1 potentiator 4.5.
Cc1ccc(OCC(=O)NNC(=O)Cc2ccc(S(=O)(=O)N3CCOCC3)s2)cc1 was read as D1 antag -49.3*, TRHR PAM -6.6, TRHR ag -0.3, D1 ag 1.6 and D1 potentiator -2.3.
Screening COc1cccc(CNC(=O)CSc2nc(=O)[nH]c3c2CCC3)c1 returned TRHR PAM -7.5, TRHR ag 0.2, D1 ag -1.1 and D1 potentiator 0.1.
C=CCn1c(N)c(C(=O)Nc2ccccc2)c2nc3ccccc3nc21 was read as D1 antag -35.9*, TRHR PAM 13.9, TRHR ag 0.0, D1 ag 4.3 and D1 potentiator -3.4.
Screening COc1ccc(-c2cccc(NS(=O)(=O)c3cccs3)c2)nn1 returned D1 antag -8.9, TRHR PAM 7.9, TRHR ag -1.0, D1 ag -0.6 and D1 potentiator -0.5.
CCN(CC(=O)Nc1c(F)cccc1F)C(=O)CNC(=O)c1ccc2ccccc2c1 was read as D1 antag 19.6, TRHR PAM 9.1, TRHR ag -0.1 and D1 ag 10.6.
CCC1CN(C(=O)C2CCN(S(=O)(=O)c3c(C)noc3/C=C/c3ccccc3F)CC2)c2cc(Cl)ccc2O1 (stereo not given) was read as D1 antag -2.4, TRHR PAM 2.9, TRHR ag 0.5, D1 ag 12.4 and D1 potentiator 1.4.

Screening data: PubChem BioAssay, National Center for Advancing Translational Sciences (NCATS)
